# Only some compounds are listed: those with a hit (about 4.2% of all), similar ones and a draw of the others.
# RecA splice inh – blocks M. tuberculosis RecA intein splicing; inhibition, % (no concentration beside the values); AID 2221; cell-free RecA intein splicing, fluorescence; hit rate 0.75% among 290,000; in the data active means inhibition above about 30%;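 further: 0% = vehicle wells and 100% = reference inhibitor control wells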
# Target sequence (P9WHJ3 whole entry, looked up, canonical isoform): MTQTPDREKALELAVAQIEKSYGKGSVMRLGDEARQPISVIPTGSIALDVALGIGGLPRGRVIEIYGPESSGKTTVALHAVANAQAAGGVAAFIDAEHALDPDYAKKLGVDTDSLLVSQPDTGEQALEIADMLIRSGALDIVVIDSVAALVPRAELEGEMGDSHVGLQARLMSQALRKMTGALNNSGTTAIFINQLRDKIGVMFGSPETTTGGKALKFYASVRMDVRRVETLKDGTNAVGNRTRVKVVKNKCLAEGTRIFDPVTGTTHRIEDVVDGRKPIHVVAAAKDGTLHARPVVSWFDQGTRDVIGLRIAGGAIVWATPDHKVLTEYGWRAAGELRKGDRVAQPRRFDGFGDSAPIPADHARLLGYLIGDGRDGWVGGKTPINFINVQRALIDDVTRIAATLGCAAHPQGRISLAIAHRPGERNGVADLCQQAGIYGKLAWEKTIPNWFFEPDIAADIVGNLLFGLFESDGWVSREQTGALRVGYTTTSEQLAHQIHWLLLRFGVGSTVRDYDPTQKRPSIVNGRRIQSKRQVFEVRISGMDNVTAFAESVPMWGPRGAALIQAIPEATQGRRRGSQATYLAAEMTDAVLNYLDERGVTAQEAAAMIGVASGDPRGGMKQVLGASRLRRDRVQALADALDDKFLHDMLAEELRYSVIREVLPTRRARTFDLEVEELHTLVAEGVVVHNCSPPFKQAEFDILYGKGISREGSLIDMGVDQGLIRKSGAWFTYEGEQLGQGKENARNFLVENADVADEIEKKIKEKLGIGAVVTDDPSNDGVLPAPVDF
# BJeLR lethal – kills HRASV12-expressing BJeLR cells. inhibition, % (no concentration beside the values). BJeLR (HRASV12) viability, CellTiter-Glo ATP luminescence, 48 h. hit rate 0.17% among 300,000. AID 1554; in the data active means inhibition above about 50%
# GDH-TPI counter – counter-screen for M. tuberculosis FBA inhibitors: GDH-TPI coupled enzymes. GDH-TPI coupled enzyme counterscreen, NADH absorbance. inhibition, % at 4.8 µM. hit rate 1.2% among 360,000; in the data active means inhibition above about 30%;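 further: 0% = DMSO wells and 100% = wells lacking the enzyme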
# PrPC surface inh – cell surface PrPC inhibition, primary TR-FRET screen | P04156 | TR-FRET read-out | inhibition, % at 13.8 µM | hit rate 0.43% among 370,000 | AID 720596; in the data active means inhibition above about 24%; further: 0% = median of the test wells and 100% = reference compound wells
# FBA Mtb inh – inhibits M. tuberculosis FBA enzyme. inhibition, % at 1 µM. P9WQA3. AID 588726. hit rate 2.3% among 360,000. purified M. tuberculosis FBA, fluorescence read-out; in the data active means inhibition above about 27%;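 further: 0% = vehicle and 100% = reference inhibitor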
# * marks the source's active call; other numbers are inactive results; x = not tested or not shown; + = active, no number.
SMILES,RecA splice inh,BJeLR lethal,GDH-TPI counter,PrPC surface inh,FBA Mtb inh
Cc1ccc2nc(-c3ccc(NC(=O)COC(=O)c4ccc([N+](=O)[O-])o4)cc3)sc2c1,1.7,19.9,8.6,1.0,20.1
COc1ccccc1N1CCN(C(=O)/C=C/c2ccc3c(c2)OCO3)CC1,2.3,-4.1,43.3*,3.3,1.2
Cc1c(C(=O)O)cccc1-c1ccc(/C=N/n2cnnc2)o1,0.5,8.2,31.3*,-2.9,2.6
CCN1C(=O)/C(=C\N(C)C)c2ccccc21,3.1,-5.6,32.2*,5.0,-2.1
Cc1c(OCC(=O)OC(C)C)ccc2c3c(c(=O)oc12)CCC3,-2.1,-5.0,17.3,3.8,12.5
O=C(O)c1ccc(/C=C2\SC(=S)N(Nc3ccccc3)C2=O)cc1,-3.9,0.2,33.8*,6.1,-0.6
Cc1cc(Oc2cccnc2)ccc1NC(=O)Cc1c[nH]c2ccccc12,x,x,x,5.0,x
CCCCCCCCN1C(=O)[C@@H](CC(=O)N2CCCC2)C[C@@]2(C(=O)OC)C1=C[C@H](C1CCCC1)O[C@@H]2C,x,x,x,-0.7,x
CCOC(=O)c1[nH]c(C)c(C(=O)N2CCc3ccccc32)c1C,0.1,51.6*,4.1,1.8,0.5
COc1ccc(/C=N/NC(=O)c2ccc(C)nc2)cc1O,-0.2,-5.0,32.6*,-7.3,0.7
CCN=C1S/C(=C\c2ccc(-c3cccc(C(=O)O)c3)o2)C(=O)N1CC,-23.5,-3.8,5.2,x,5.4
Cc1ccc(NC(=O)CC2=NC(=O)C(CC(=O)Nc3ccccc3F)S2)cc1 (stereo not given),-4.4,8.7,32.5*,-3.9,-3.2
CCOC(=O)CC[C@@H]1CC[C@]2(CCCN(C(=O)c3ccco3)C2)O1,x,x,x,-3.8,x
COc1ccc2cc(OCC(=O)NNC(=O)Nc3ccc(F)cc3)ccc2c1,-6.2,7.1,6.8,6.0,7.1
O=S1(=O)C=CCN1Cc1cn(Cc2cccc(Cl)c2)nn1,x,x,x,1.5,x
Cc1ccc(Cn2cc(CN3[C@@H](CC(C)C)COc4cccc(F)c4S3(=O)=O)nn2)cc1,x,x,x,-10.0,x
COc1ccc2cc(C(=O)C3CCCN(C(=O)c4cncs4)C3)ccc2c1 (stereo not given),x,5.2,8.4,-1.8,152.5*
CC(/C=C/c1ccc2c(c1)OCO2)=N/NC(=O)c1cccnc1,-1.3,-5.5,42.0*,5.9,-0.7
Cc1ccccc1CS(=O)(=O)Cc1ccc(C(=O)Nc2c(C)cccc2C)o1,x,x,x,-4.7,x
CCCCCCCCN1C(=O)[C@@H](CC(=O)NCCc2ccccc2OC)C[C@@]2(C(=O)OC)C1=C[C@H](COCc1ccccc1)O[C@@H]2C,x,x,x,0.9,x
O=C(NC1CCCCCC1)c1ccc2nc3cc(Cl)ccc3c(=O)n2c1,-4.3,12.2,7.5,1.7,2.9
CCCCCC[C@@H](CN(CCCC)S(C)(=O)=O)c1ccccc1,x,x,x,5.2,x
CCCCC#CC(CC)NCc1ccc(OC)cc1OC (stereo not given),x,x,x,2.5,x
Cc1cc(C)nc(NN2C(=O)/C(=C/c3ccccc3)SC2=S)n1,x,-1.2,33.5*,6.8,1.3
CCC(c1ccccc1)c1nnc(NC(=O)c2ccco2)s1 (stereo not given),-1.0,-0.3,17.7,5.2,0.9
SMILES,RecA splice inh,BJeLR lethal,GDH-TPI counter,PrPC surface inh,FBA Mtb inh
COc1ccc(C2CCC3(CCC(=O)N3CCO)CC2)cc1 (stereo not given),x,x,x,-0.3,x
Cc1cc(NC2CCCC2)n2ncc(-c3ccccc3)c2n1,-2.0,-6.7,7.2,0.3,17.2
COC(=O)c1cc(C(C)c2ccccc2O)n2ccccc12 (stereo not given),x,x,x,15.0,x
COc1cccc2[nH]c3c(=O)[nH]cnc3c12,1.0,0.7,10.2,-2.8,132.6*
Cc1cc(C)nc(Sc2ccc(C=O)cc2[N+](=O)[O-])n1,2.4,21.2,0.9,-14.4,-2.8
Cc1cc(N2CCN(C(=O)OC(C)(C)C)C[C@@H]2C)ccc1N1CCN(Cc2ccccc2)[C@@H](C)C1,x,x,x,1.4,x
COC(=O)c1sccc1-c1ccc(/C=N/OC(=O)c2ccccc2)o1,2.3,-3.3,30.8*,7.9,14.0
CCCc1cc(=O)oc2c3c(cc(OCC(=O)NCC4CCC(C(=O)O)CC4)c12)OC(C)(C)CC3 (stereo not given),3.2,-8.9,18.6,-7.1,+
Nc1nc2ncccc2cc1C(=O)c1c[nH]c2ccccc12,x,x,x,-0.5,x
O=C(CN1C(=O)S/C(=C\c2cccs2)C1=O)Nc1ccc(O)c(C(=O)O)c1,1.4,-0.2,37.8*,-2.2,-0.4
COc1ccc(/C=C2\SC(=O)N(CC(=O)NNC(=O)c3ccccc3O)C2=O)cc1,-5.0,-3.9,33.0*,5.6,-1.3
COc1ccc(/C=C/C(=O)c2ccc(OC)cc2OC)cc1,4.1,7.0,38.2*,1.4,4.6
Cc1c(CCC(=O)NCCCN2CCCC2=O)c(=O)oc2c(C)c(O)ccc12,-45.1,0.5,14.7,-1.6,+
C=CCN1[C@@H](C)COc2cc(N3CCSCC3)ccc2S1(=O)=O,x,x,x,9.9,x
CCc1ccc(/C=N\NC(=O)c2ccc(Br)o2)s1,1.8,7.0,47.3*,4.0,-2.2
COc1cc(C2c3cc4c(cc3CC3COC(=O)C32)OCO4)cc(OC)c1O (stereo not given),x,x,0.5,-1.1,2.3
CC1(C)CC(=O)c2sc(NC(=O)CN3CCCCC3)nc2C1,0.8,-12.2,34.4*,-4.8,0.7
Cc1cccc(-c2cccc3c4c([nH]c23)[C@@H]2C[C@H](N(C)C(=O)Nc3ccccc3C)[C@H]([C@H](C)O)CN2CC4)c1,x,x,x,-13.0,x
O=C(CCCN1C(=O)S/C(=C\C=C\c2ccccc2)C1=O)Nc1ccc(C(=O)O)cc1,30.3*,-3.8,18.7,-8.2,3.7
Cc1c(C)c2ccc(OC(C)C(=O)NC3CC(C)(C)NC(C)(C)C3)cc2oc1=O (stereo not given),-0.9,2.4,12.1,-0.1,123.4*
O=c1c2ccccc2nc(/C=C/c2ccc([N+](=O)[O-])o2)n1-c1ccc(O)cc1,-3.9,64.4*,5.7,-4.7,-2.6
COC(=O)[C@]12C[C@H](CC(=O)NCc3ccc(OC)c(OC)c3)C(=O)N(Cc3ccc(Cl)cc3Cl)C1=C[C@H](C(C)C)O[C@@H]2C1CC1,x,x,x,5.8,x
COCCOC(=O)C1=C(C)NC(=O)NC1c1cn(-c2ccccc2)nc1-c1cccs1 (stereo not given),-2.3,5.4,-0.5,-3.0,-2.3
COc1ccccc1[C@H]1C(c2cccc(Cl)c2)=NN(c2ccccc2)[C@@H]1CO,x,x,9.1,x,46.3*
CC(C)CCN(C)C1CCN(C(=O)Nc2ccccc2)CC1,x,x,x,-6.9,x
COC(=O)c1cccc(Nc2cc(C)n(-c3cccc(C(=O)OC)c3)c(=O)c2)c1,x,x,x,9.2,x
COC(=O)C1CCN(C(=O)CN2CCC(C(=O)c3ccc(C)cc3)CC2)CC1,x,x,x,-7.7,x
CC(/C=C/c1ccc2c(c1)OCO2)=N/NC(=O)c1ccc(C)nc1,-2.0,-0.2,36.3*,-0.8,3.6
COc1cccc(-c2nnc(NC(=O)c3ccc(Cl)s3)o2)c1,-0.5,3.0,40.9*,12.6,3.1
Cc1ccc(S(=O)(=O)c2cc3c(=O)n4ccccc4nc3n(C3CCCC3)c2=N)cc1,-26.1,6.7,11.2,3.6,5.2
